This note sets out measurements from PubChem BioAssay.

Activity calls are given as the source filed them.

Test [1] is described as follows: binders of probe aFSTL3 on microarray, primary screen, stem cell growth factor project, biochemical, small-molecule microarray, fluorescence 635/667 (AID 1064).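 Further: measures binding of the biotinylated anti-FSTL3 antibody to printed compounds.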 The conditions noted are these: higher = more signal.
Test [2] in a line: binders from COS7 lysate, DM2A8 probe, primary screen, torsin A project, cell lysate, small-molecule microarray, fluorescence 635/667 (AID 1065). The conditions noted are these: higher = more signal, COS7 lysate expressing mutant human TOR1A.
Test [3] in a line: binders of probe aFGF2 on microarray, primary screen, stem cell growth factor project, biochemical, small-molecule microarray, fluorescence 635/667 (AID 1067).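 Further: measures binding of biotinylated aFGF2 protein to printed compounds on slides; z-score merges feature fluorescence and signal-to-noise across triplicate slides.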 The conditions noted are these: higher = more signal.
A short description of test [4]: binders of probe aFGF10 on microarray, primary screen, stem cell growth factor project, biochemical, small-molecule microarray, fluorescence 635/667 (AID 1071).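 Further: score merges 667 nm spot intensity and signal to noise from triplicate slides.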 The conditions noted are these: higher = more signal.
The target in test [5] is Neurogenic locus notch homolog protein 2 (Homo sapiens) (UniProt Q04721). Briefly: Notch2 binders on small-molecule microarrays, primary screen, biochemical, small-molecule microarray, 635 nm fluorescence, stem cell growth factors (AID 1073). The conditions noted are these: Notch2 binding, higher = more signal.
Chain of Neurogenic locus notch homolog protein 2 (Homo sapiens) (Q04721 whole entry, looked up, canonical isoform): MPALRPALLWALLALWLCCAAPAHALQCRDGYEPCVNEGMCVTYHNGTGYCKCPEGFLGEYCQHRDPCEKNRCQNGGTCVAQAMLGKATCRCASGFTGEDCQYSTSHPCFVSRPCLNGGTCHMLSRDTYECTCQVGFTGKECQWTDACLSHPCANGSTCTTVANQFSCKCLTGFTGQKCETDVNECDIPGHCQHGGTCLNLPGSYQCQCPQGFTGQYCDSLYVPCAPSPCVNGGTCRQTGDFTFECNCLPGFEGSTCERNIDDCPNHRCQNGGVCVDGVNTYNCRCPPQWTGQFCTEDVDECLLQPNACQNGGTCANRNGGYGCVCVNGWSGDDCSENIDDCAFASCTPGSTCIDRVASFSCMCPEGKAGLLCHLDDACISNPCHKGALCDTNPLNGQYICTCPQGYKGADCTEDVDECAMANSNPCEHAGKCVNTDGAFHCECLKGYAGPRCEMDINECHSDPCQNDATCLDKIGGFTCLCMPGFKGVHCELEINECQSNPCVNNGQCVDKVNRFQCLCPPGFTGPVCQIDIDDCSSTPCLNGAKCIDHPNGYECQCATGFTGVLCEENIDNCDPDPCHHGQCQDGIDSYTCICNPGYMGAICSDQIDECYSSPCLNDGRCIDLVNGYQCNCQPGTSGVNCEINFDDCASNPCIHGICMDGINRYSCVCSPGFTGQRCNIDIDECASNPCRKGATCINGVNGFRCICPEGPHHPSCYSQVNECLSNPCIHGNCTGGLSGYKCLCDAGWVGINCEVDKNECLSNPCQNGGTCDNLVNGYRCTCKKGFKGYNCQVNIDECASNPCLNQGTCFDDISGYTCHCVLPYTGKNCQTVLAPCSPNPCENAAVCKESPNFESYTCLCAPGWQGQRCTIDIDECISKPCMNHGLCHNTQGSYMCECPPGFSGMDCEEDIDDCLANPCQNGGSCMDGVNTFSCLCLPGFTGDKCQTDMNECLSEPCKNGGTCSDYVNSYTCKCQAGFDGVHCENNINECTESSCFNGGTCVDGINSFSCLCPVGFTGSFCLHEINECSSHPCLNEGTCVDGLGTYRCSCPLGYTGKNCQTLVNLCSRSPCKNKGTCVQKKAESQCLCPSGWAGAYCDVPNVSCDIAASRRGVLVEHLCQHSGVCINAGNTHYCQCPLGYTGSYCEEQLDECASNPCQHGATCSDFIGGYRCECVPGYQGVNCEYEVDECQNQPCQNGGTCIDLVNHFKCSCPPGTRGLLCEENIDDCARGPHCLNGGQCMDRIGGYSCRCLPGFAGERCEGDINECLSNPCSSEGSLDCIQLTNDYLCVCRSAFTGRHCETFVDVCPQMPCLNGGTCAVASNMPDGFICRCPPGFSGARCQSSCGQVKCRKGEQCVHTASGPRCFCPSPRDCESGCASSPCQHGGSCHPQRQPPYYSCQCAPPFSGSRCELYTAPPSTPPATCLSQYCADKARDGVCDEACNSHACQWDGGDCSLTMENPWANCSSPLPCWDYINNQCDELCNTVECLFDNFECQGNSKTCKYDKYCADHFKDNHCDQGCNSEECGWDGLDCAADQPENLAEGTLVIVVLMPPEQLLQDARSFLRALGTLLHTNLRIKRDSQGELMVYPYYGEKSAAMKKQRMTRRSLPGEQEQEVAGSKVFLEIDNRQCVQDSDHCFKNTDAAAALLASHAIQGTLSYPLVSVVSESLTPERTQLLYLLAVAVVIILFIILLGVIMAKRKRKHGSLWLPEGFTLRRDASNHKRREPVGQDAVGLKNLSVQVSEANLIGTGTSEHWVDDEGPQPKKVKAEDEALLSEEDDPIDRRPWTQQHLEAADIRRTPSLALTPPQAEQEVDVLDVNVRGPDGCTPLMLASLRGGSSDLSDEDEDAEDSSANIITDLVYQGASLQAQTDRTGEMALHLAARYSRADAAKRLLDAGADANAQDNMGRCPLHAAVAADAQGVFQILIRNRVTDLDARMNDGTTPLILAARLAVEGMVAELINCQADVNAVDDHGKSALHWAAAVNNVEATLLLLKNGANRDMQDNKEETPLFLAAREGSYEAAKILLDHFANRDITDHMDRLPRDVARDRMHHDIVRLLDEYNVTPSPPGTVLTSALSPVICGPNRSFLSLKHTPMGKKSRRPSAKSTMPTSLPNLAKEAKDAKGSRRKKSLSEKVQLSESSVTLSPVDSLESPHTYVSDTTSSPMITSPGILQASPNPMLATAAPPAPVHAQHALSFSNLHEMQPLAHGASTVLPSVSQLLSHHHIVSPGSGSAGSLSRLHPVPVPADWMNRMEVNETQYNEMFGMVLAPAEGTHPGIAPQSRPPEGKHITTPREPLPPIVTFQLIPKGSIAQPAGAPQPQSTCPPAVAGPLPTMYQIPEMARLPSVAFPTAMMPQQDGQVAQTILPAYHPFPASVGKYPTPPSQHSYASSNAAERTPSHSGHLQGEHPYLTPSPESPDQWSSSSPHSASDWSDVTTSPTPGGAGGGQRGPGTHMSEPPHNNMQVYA
Test [6] concerns the target Pro-neuregulin-1, membrane-bound isoform (Homo sapiens) (UniProt Q02297). Briefly: NRG1 binders on small-molecule microarrays, primary screen, psychiatric disease protein project, biochemical, small-molecule microarray, fluorescence 635/667 (AID 1075).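 Further: score combines 667 nm spot fluorescence with signal to noise.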 The conditions noted are these: NRG1 binding, 635 nm fluorescence, higher = more signal.
The subject of test [7] is Neuregulin-1 EGF-like domain. Description: binders of neuregulin-1 EGF-like domain, primary screen, biochemical, small-molecule microarray, 635 nm fluorescence (AID 1081).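 Further: binding of the protein to compounds printed on small-molecule microarray slides.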 The conditions noted are these: small-molecule microarray binding, higher = more signal.
Test [8] in a line: FRG1 promoter luciferase signal modulators, primary screen, FRG1 inhibition for FSHD, cell-based, C2C12 myotubes, firefly/Renilla luciferase, luminescence (AID 1084). The conditions noted are these: higher = more signal, called active from +8 up or from −8 down.
Test [9] is described as follows: binders of probe aFST on microarray, primary screen, stem cell growth factor project, biochemical, small-molecule microarray, fluorescence 635/667 (AID 1086).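 Further: score merges 667 nm fluorescence with signal-to-noise of each printed compound spot.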 The conditions noted are these: higher = more signal.
The nature of test [10]: binders of probe aHhip on microarray, primary screen, stem cell growth factor project, biochemical, small-molecule microarray, fluorescence 635/667 (AID 1087).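 Further: score merges spot fluorescence at 667nm with spot signal to noise ratio.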 The conditions noted are these: higher = more signal.

Chain of Pro-neuregulin-1, membrane-bound isoform (Homo sapiens) (Q02297 whole entry, looked up, the tested form may be a part, canonical isoform): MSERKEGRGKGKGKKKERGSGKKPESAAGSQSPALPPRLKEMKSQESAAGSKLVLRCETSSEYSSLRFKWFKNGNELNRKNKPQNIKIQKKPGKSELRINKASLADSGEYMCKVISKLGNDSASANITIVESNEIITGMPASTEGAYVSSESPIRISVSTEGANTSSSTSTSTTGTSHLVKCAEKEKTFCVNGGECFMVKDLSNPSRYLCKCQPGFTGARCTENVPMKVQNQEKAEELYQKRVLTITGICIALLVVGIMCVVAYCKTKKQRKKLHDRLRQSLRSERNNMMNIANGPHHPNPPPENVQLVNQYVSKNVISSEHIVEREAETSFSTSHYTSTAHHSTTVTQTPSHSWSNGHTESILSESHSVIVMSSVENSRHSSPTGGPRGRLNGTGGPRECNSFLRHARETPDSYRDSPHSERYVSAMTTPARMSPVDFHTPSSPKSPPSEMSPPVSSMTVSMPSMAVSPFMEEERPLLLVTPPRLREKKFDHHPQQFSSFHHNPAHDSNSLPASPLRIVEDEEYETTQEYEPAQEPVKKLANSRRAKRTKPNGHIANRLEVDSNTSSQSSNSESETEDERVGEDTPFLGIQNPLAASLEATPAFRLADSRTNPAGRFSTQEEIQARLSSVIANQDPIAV

Take `[N-]=[N+]=NCc1ccccc1C[C@]1(C(=O)N2CCOCC2)COC(c2ccc(OCCCO)cc2)=N1`: the composite z-score was found to be 0.518 in [1]; 0.456 in [2]; 0.083 in test [3]; 0.973 in test [4]; 0.626 in test [5]; 1.02 in test [6]. The figures for the composite z-score in [7], in test [9] and in test [10] were 1.24, 0.73 and -0.0237, respectively. The z-score in [8] is -2.87 (inactive).
In the case of `COc1ccc(C(=O)Nc2cccc(CN3C(=O)[C@@]4(O[C@@H](CC(=O)N(CCO)Cc5ccccc5)[C@H]([Si](C)(C)c5ccc(OC)cc5)[C@H]4C)c4ccccc43)c2)cc1`, the composite z-score in [1] was -0.117; in test [2], 0.741; in [3] it was -0.119; in test [4], 0.079; in test [5] it was -0.342; in test [6] it was 0.585. Further, the results for the composite z-score in test [7], in [9] and in test [10] were 1.09, -0.141 and 0.0274, respectively. For the same compound, the z-score in test [8] was -2.55 (inactive).
Take `CCCCC=C[C@@H](NC(=O)c1ccccc1)c1ccccc1`: the composite z-score in [1] came to 0.277; in test [2], 0.241; in test [3] it was 0.0011; in test [4], 0.356; in test [5] it was 1.21; in [6] it was 0.868. For the same compound, the composite z-score is 1.02 in test [7], 0.866 in [9] and -0.206 in test [10]. For the same compound, in test [8], the z-score is 1.03 (inactive).
For `O=C1OCCC=C[C@H]2OC34C=CCN(c5ccc(Cl)cc5)C(=O)[C@H]3N(CCCCCCO)C(=O)[C@@H]4C12` (stereo not given in full), the composite z-score in [1] is 0.43; in [2], -0.0789; in test [3] it was -0.116; in test [4], -0.683; in [5] it was -0.879; in test [6], -0.221. In addition, the composite z-score in test [7] was 1.24; in [9], -0.257; in test [10], -0.226. In addition, in [8], the z-score was 0.45 (inactive).
On to `COCC(=C=CC[C@H](O)c1cccc(OCCO)c1)C[C@H](O)COCc1ccccc1`, for which the composite z-score in [1] is 0.0102; in test [2] it was 0.823; in test [3] it was -0.0602; in test [4], 0.427; in [5] it was 0.276; in test [6] it was 1.51. Moreover, the composite z-score in test [7] is 1.31; in [9] it was 0.256; in [10], -0.476. For the same compound, the z-score in test [8] was 0.574 (inactive).
On to `O=C1C[C@@](C(=O)NCC(F)(F)F)(c2ccc([N+](=O)[O-])cc2)[C@@H](c2ccc(CO)cc2)N1CC12CC3CC(CC(C3)C1)C2`, for which the composite z-score in [1] turned out to be 0.213; in [2], 0.244; in [3], 0.134; in test [4] it was 1.15; in test [5] it was 1.19; in test [6], 0.812. For the same compound, the values for the composite z-score in test [7], in test [9] and in test [10] were 1.32, 0.724 and 0.914, respectively. Moreover, in test [8], the z-score is -2.42 (inactive).
`C=CCC(OC(C)=O)[C@@H]1[C@@H](N(Cc2ccc(-c3cccc(C(F)(F)F)c3)o2)C(=O)c2ccc(C)cc2)c2cc(OCCCO)ccc2N1C(=O)Cc1ccc(OC)cc1` (stereo not given in full): the composite z-score in test [1] was 0.002; in test [2], -0.315; in test [3], -0.0639; in test [4] it was 0.0732; in [5], -0.489; in [6], -0.0798. Moreover, the composite z-score in test [7] was -0.986; in test [9] it was 0.382; in test [10], 0.0373. In addition, the z-score in test [8] was -0.287 (inactive).
Take `C=C(CCCC)C(=O)CC[C@H](OC(=O)c1ccccc1-c1ccccc1C(=O)O)c1ccccc1OCCO`: the composite z-score in [1] was -0.0134; in test [2], 0.814; in test [3], -0.149; in test [4] it was 0.76; in test [5] it was -0.331; in test [6] it was 1.06. The composite z-score in test [7] is 1.07; in test [9], -0.214; in [10], -0.249. In addition, in [8], the z-score is -1.42 (inactive).
With `O=c1cccc(-c2ccc(F)cc2)o1`, the composite z-score in [1] was -0.227; in test [2], -0.0321; in test [3], -0.0455; in test [4] it was 0.255; in [5] it was 0.607; in test [6], -0.219. Also, the values for the composite z-score in test [7], in test [9] and in [10] were 1.08, 0.552 and 0.643, respectively. Further, the z-score in test [8] is 0.855 (inactive).
Turning to `COc1ccc(C(=O)Nc2cccc(CN3C(=O)[C@]4(O[C@H](CCn5cc([C@H](O)c6ccccc6)nn5)[C@@H]([Si](C)(C)c5ccc(OC)cc5)[C@@H]4C)c4ccccc43)c2)cc1`, the composite z-score in test [1] is 0.243; in test [2], -0.505; in test [3] it was -0.0709; in [4], 0.266; in [5] it was -0.122; in [6], 1.04. In addition, the composite z-score in [7] is 0.933; in test [9], 0.0644; in [10], -0.0618. Moreover, the z-score in [8] was -0.454 (inactive).
For `O=C1OCC=C[C@H]2OC34C=CCN(c5ccc6ccccc6c5)C(=O)[C@H]3N(CCCCCO)C(=O)[C@@H]4[C@@H]12` (stereo not given in full), the composite z-score in test [1] was 1.43; in [2], -0.964; in test [3], -0.0407; in [4], -0.61; in [5] it was -0.994; in test [6], 2.26. In addition, the composite z-score in test [7] was 1.39; in [9], -0.356; in [10] it was -0.338. Besides, in test [8], the z-score was -0.139 (inactive).
Take `C=C(/C(=C/C[C@H](OC(=O)c1ccncc1)c1cccc(OCCO)c1)c1cnc2ccccc2c1)C(C)C`: the composite z-score in test [1] was 0.0581; in test [2] it was 0.857; in [3], -0.0448; in test [4], 1.34; in [5], 1.41; in test [6], 1.07. The composite z-score was found to be 0.884 in [7], 0.157 in test [9] and 0.0695 in test [10]. In test [8], the z-score was -2.64 (inactive).
`COC(=O)[C@@]1(Cc2ccc(F)cc2)[C@H]2c3cc(C(=O)N4CCCC4)n(CC4CC4)c3C[C@H]2CN1C(=O)c1ccccc1`: the composite z-score is 0.349 in test [1]; 0.149 in [2]; 0.0274 in test [3]; 0.427 in test [4]; 1.72 in [5]; 2.05 in test [6]. Further, the composite z-score turned out to be 1.06 in [7], 1.61 in [9] and 0.0274 in test [10]. The z-score in test [8] is 0.108 (inactive).
Consider `Cc1ccccc1C(O)C1C=CC2C(=O)NC(=O)C2N1Nc1ccc(Cl)cc1Cl` (stereo not given), for which the composite z-score in test [1] is 0.51; in test [2], 0.328; in [3], 0.0342; in test [4], 0.5; in test [5], 1.48; in test [6] it was 1.73. In addition, the composite z-score is 1.04 in test [7], 0.504 in [9] and -0.283 in [10]. For the same compound, in [8], the z-score was 0.0623 (inactive).
In the case of `CCOC(=O)C1=CCC(c2ccco2)N(S(=O)(=O)c2ccc(C)cc2)C1` (stereo not given), the composite z-score in test [1] was 0.632; in test [2], -0.0497; in test [3], 0.0061; in test [4] it was 0.864; in test [5], 1.62; in test [6], 1.46. Also, the composite z-score in test [7] is 0.791; in test [9] it was 0.803; in test [10], 0.127. In addition, the z-score in test [8] was -2.47 (inactive).
As for `O=C1C[C@@](C(=O)NCc2ccccc2)(c2ccc([N+](=O)[O-])cc2)[C@@H](c2ccc(CO)cc2I)N1CC12CC3CC(CC(C3)C1)C2`, the composite z-score in test [1] was -0.262; in [2], 0.656; in test [3], -0.0412; in [4] it was 0.831; in [5], 1.2; in [6] it was 0.656. The composite z-score in [7] stood at 1.15; in test [9], 0.572; in test [10], 0.261. In addition, the z-score in test [8] is -1.32 (inactive).
For the compound `O=C(CS)NCCCCCNC(=O)[C@@H]1C[C@@H]2C(=O)N[C@@H](Cc3ccccc3)C(=O)N2[C@@H]1c1cccc(OCCO)c1`, the composite z-score was -0.0315 in test [1]; 0.692 in test [2]; -0.01 in test [3]; 0.325 in [4]; 0.0566 in [5]; 1.43 in [6]. The figures for the composite z-score in test [7], in [9] and in [10] were 1.39, 0.0454 and -0.277, respectively. Besides, in test [8], the z-score is 0.057 (inactive).
